The list is not random: actives were taken first. Their share in the collection is about 5.2%.
APOBEC3A inh – human APOBEC3A DNA deaminase inhibition | P31941 | recombinant A3A, FAM/TAMRA ssDNA deamination fluorescence | inhibition, % at 20 µM | 330,000 compounds, 0.41% hits | AID 493011;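 active = at least 40% inhibition at 20 µM here, with at most 30% in a related deaminase screen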;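 also: plate controls were A3A with DMSO for no effect and wells lacking A3A enzyme for full effect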
Yeast superoxide – yeast age-related superoxide inhibition as caloric restriction mimetic; AID 2690; 330,000 compounds, 0.18% hits; superoxide response (% of plate mean), % at 10 µM; S. cerevisiae aged cells, superoxide DHE fluorescence; hits give low values;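 active = superoxide response under a set limit, about three screen SD below normal, cut at about 65% in these data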;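 also: yeast aged for seven days with compound at 30 °C before DHE staining; 100% = average MFI of all compound-treated wells on the plate with controls excluded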
CendR NRP1 mod – NRP-1/CendR interaction modulation; O14786; FAM-RPARPAR peptide binding to NRP-1, fluorescence polarization; inhibition, % at 25 µM; 360,000 compounds, 0.85% hits;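 active = inhibition or corrected inhibition above about 18%, plus a signal ratio from 0.5 to 1.5, limit read from the data, passing the limit was not always enough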
Target sequence (O14786 whole entry, looked up): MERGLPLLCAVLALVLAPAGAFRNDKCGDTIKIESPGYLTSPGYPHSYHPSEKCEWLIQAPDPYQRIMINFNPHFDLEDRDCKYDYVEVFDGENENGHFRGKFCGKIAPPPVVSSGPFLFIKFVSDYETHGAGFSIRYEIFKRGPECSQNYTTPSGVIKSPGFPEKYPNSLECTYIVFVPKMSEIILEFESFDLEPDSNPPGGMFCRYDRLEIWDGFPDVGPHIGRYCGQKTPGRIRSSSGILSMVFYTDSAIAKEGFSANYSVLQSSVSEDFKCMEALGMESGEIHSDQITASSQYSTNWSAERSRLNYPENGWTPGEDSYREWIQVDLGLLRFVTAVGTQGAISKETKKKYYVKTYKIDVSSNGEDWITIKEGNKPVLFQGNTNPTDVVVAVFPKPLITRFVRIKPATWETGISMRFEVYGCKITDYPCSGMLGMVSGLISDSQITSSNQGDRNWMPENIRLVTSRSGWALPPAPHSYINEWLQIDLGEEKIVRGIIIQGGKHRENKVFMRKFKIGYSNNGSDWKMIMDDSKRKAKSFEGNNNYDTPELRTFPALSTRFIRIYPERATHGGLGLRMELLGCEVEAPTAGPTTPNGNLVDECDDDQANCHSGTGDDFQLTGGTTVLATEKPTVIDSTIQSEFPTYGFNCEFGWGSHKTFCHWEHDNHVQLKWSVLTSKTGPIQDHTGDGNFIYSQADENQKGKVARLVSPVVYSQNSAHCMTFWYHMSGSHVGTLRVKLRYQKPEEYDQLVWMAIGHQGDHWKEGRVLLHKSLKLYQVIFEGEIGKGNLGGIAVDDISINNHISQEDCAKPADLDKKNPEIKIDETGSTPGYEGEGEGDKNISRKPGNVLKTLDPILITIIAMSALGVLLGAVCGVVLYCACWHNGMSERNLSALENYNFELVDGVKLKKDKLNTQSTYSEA
A3G deaminase – inhibitors of human APOBEC3G DNA deaminase | Q9HC16 | 330,000 compounds, 0.28% hits | inhibition, % at 20 µM | recombinant A3G, ssDNA deamination FAM/TAMRA fluorescence;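 active = inhibition of at least 40% at 20 µM, with no more than 30% in the related APOBEC3A deaminase screen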;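 also: plate controls were DMSO wells with A3G for no effect and wells lacking A3G enzyme for full effect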
M18AAP inhibitor – blocks P. falciparum M18 aspartyl aminopeptidase. recombinant PfM18AAP, H-Glu-NHMec fluorogenic cleavage. inhibition, % at 7.35 µM. 290,000 compounds, 1.2% hits. AID 1822;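 active = inhibition above the campaign mean inhibition over all tested compounds plus 3 SD, cut at about 28% in these data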;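 also: 0% = plate median of test compound wells and 100% = 2 mM ZnCl2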
ALR inh – human ALR oxidase inhibition via reduced H2O2. P55789. purified ALR, DTT oxidation, H2O2 HRP-luminol luminescence. inhibition, % (concentration not given with the values). 290,000 compounds, 3.8% hits. AID 485317;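 active = mean replicate inhibition above about 79%, with every replicate also reaching it, limit read from the data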
The depositor's hits bear a star; x = not tested or not shown.

SMILES	APOBEC3A inh	Yeast superoxide	CendR NRP1 mod	A3G deaminase	M18AAP inhibitor	ALR inh
COc1cccc(OC)c1C(=O)N1CCN=C1SCc1cccnc1	-2	105	-9	-3	5	99*
COc1ccc(N2C(=O)CSC2c2ccncc2)cc1 (stereo not given)	0	78	5	0	3	99*
C[C@@H]1O[C@@H](OC2C(O)C(OCCc3ccc(O)c(O)c3)OC(CO)C2OC(=O)/C=C/c2ccc(O)c(O)c2)[C@H](O)[C@H](O)[C@H]1O (stereo not given in full)	-6	112	x	-9	x	99*
CCOC(=O)[C@@H]1[C@H]2COc3ccc(Br)cc3[C@@H]2N2C(=O)N(c3ccc(OC)cc3)C(=O)[C@@]12C	-5	89	10	-8	x	4
CCc1[nH]nc(C(=O)N2CCCC(Nc3cccc(F)c3)C2)c1C (stereo not given)	-5	105	-7	-5	-2	99*
CCc1nnc(NC(=O)CSc2nnc(CNC(=O)c3ccccc3)o2)s1	x	x	-17	x	x	x
S=c1[nH]c(-c2ccccc2)cn1/N=C/c1cccc2ccccc12	-9	89	1	-7	25	4
COC(=O)C1C(O)=C(C=Nc2ccccc2)C(=O)CC1(C)C (stereo not given)	-5	100	1	-11	5	100*
CC(C)(C)c1cc(C(=O)NCC(=O)OCC(=O)c2cccc([N+](=O)[O-])c2)cc(C(C)(C)C)c1	0	101	-22	-2	6	-3
Nn1c(SCc2ccccc2)nc2c(cnn2-c2ccccc2)c1=O	-2	82	22*	-7	-13	-3
COC(=O)c1ccc(-n2c(C)cc(C(=O)CSc3ccc(NC(C)=O)cc3)c2C)cc1	-6	110	-6	-4	5	91*
CC(=O)NC(c1cc(Cl)c2ccccc2c1O)C(C)C (stereo not given)	2	119	18	0	x	94*
Cc1cccc(C)c1NC(=O)CSc1nc2ccccc2c(=O)[nH]1	-1	105	-7	-9	-1	-1
Cc1nc2c(C(=O)NCCc3ccccc3Cl)c[nH]n2c(=O)c1Cl	3	97	-15	-7	-1	99*
CCCCN(c1ccccc1)S(=O)(=O)c1ccc2c(c1)CCN2C(=O)CCC(=O)O	1	107	25*	-10	-4	x
C=CCNC(=O)c1cnn(-c2ccccc2)c1-c1ccccc1	-1	79	26*	-2	7	15
CCOc1ccccc1NC(=O)CCn1c(=O)oc2ccccc21	1	90	13	2	3	x
Cc1ccccc1S(=O)(=O)N(C)C[C@H]1OCc2cn(nn2)CCCC(=O)N([C@@H](C)CO)C[C@@H]1C	x	x	4	x	x	x
C=CCn1c(=NC(=O)CN2C(=O)CCC2=O)sc2cc(S(N)(=O)=O)ccc21	-6	100	1	-4	-4	98*
CCOc1ccc(N2C(=O)C(Cl)=C(N3CCOCC3)C2=O)cc1	-3	112	-1	-4	29*	2
CCOc1ccc(C(=O)N2CCN(CCc3ccccc3)CC2)cc1OCC	-1	104	11	-1	1	-1
CC(C)C(C(=O)N1CCN(Cc2ccccc2)CC1)c1ccccc1 (stereo not given)	0	94	9	-3	0	x
CC(C)n1nc(C(=O)NCc2ccc3c(c2)OCO3)c2ccccc2c1=O	0	115	-11	0	-4	-4
Cc1c(NC(=O)c2cnn3c(C(F)(F)F)cc(-c4ccco4)nc23)c(=O)n(-c2ccccc2)n1C	2	94	23*	-1	-1	-7
O=[N+]([O-])c1ccc2c(c1)CNc1ccccc1O2	-6	100	-14	-7	7	99*
SMILES	APOBEC3A inh	Yeast superoxide	CendR NRP1 mod	A3G deaminase	M18AAP inhibitor	ALR inh
O=C(COC(=O)Cc1ccc(Br)cc1)NCc1cccs1	-5	111	12	2	x	x
COc1ccc(/C=N/Nc2ccc([N+](=O)[O-])cc2S(=O)(=O)N2CCN(C)CC2)cc1	-3	96	-98	-10	5	-7
COC(=O)[C@]1(C)N[C@H](CN(C)C(=O)C2CCCCC2)[C@@H]2C(=O)N(Cc3ccccc3)C(=O)[C@@H]21	-2	91	-10	-4	x	x
COc1ccc(C2C(C#N)=C(N)OC3=C2C(=O)CCC3)cc1OC (stereo not given)	-4	101	19	-5	5	-16
CC(=O)NNc1nc(-c2ccc(C)cc2)cs1	-3	101	3	-9	26	83*
NS(=O)(=O)c1ccc(CCNC(=O)C(=O)NCC2OCCN2C(=O)c2ccc3c(c2)OCO3)cc1 (stereo not given)	-1	78	-8	-1	0	0
CC(CN1CCCCC1)OC(=O)c1ccc2c(c1)OCCO2 (stereo not given)	1	102	-3	0	0	-2
CCC(C)NC(=O)c1nc2c(nnn2Cc2ccccc2Cl)c(=O)[nH]1 (stereo not given)	-6	109	-10	-5	8	88*
COc1cccc(-n2cc(CN(C)Cc3nc(Cc4cccc(F)c4)no3)cn2)c1	0	97	12	-3	-10	x
COc1ccc(-n2c(SCC(=O)Nc3ccccc3)nc(O)cc2=O)cc1	-5	91	5	-6	2	88*
Cc1ccc(NC(=S)N2CCN(S(=O)(=O)c3c(F)cccc3F)CC2)cc1C	-2	111	5	-13	-1	-1
COc1ccc(C(C)=O)cc1CSC(=N)N	2	82	-1	-5	5	99*
O=C(c1ccccc1)c1ccc(C(=O)N2CCN(c3ccc(O)cc3)CC2)cc1	-8	98	-3	-4	x	99*
Cc1ccc(NC(=S)NNC(=O)CSc2nnc(-c3ccc(Cl)cc3)n2C2CCCCC2)cc1	-1	87	3	-9	-5	15
Cn1c(SCC(=O)NCc2ccco2)nnc1-c1ccccc1	2	100	-1	-3	1	-3
Nc1cc(=O)[nH]c(SCC(=O)c2ccc(F)cc2)n1	2	101	6	-5	0	98*
CCCC(=O)Nc1nc2ccc(S(N)(=O)=O)cc2s1	5	108	-9	12	1	99*
Oc1ccc(Cl)cc1C1=NCCNC(C(F)(F)C(F)F)=C1	0	100	-16	-2	5	99*
Cc1ccc(S(=O)(=O)N2[C@@H](c3ccc(Cl)cc3)C(C(=O)O)=CC[C@H]2c2ccc(Cl)c(Cl)c2)cc1	-6	105	-49	-4	x	88*
CCCCn1c(NCCN(C)C)nc2c1c(=O)[nH]c(=O)n2C	-3	107	-8	0	0	22
Oc1ccc(/C=N/Nc2ccnc3cc(Cl)ccc23)cc1O	0	91	-11	-1	29*	67
CCOc1ccc2nc(N3CCCCCC3)sc2c1	1	96	-4	-6	-1	90*
Cc1cc(Cl)c2ccc(Cl)cc2n1	-1	119	4	-2	2	1
CC(=O)N1CCN(CC(=O)Nc2cc([N+](=O)[O-])ccc2Cl)CC1	-3	95	2	-6	2	-10
CCOC(=O)Cc1csc(NC(=O)Nc2ccc(OC(F)(F)F)cc2)n1	-3	111	-1	-12	-3	-1
Cn1cccc1/C=N/N1CCN(Cc2ccccc2Cl)CC1	-3	93	3	-7	24	59
